# Assays:
# Assay in all cases: cross-link between two proteins
# [1] = target: Small ribosomal subunit protein eS1A (UniProt P33442)
# [2] = target: Small ribosomal subunit protein eS4A (UniProt P0CX35)
# [3] = target: Small ribosomal subunit protein eS6A (UniProt P0CX37)
# [4] = target: Small ribosomal subunit protein eS7A (UniProt P26786)
# Small ribosomal subunit protein eS7A, sequence (P26786 whole entry): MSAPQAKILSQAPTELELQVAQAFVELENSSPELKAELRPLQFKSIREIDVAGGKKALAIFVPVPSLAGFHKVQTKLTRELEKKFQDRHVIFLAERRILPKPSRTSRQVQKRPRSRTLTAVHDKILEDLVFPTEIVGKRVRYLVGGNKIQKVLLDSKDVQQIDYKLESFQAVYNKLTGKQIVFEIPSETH
# Small ribosomal subunit protein eS1A, sequence (P33442 whole entry): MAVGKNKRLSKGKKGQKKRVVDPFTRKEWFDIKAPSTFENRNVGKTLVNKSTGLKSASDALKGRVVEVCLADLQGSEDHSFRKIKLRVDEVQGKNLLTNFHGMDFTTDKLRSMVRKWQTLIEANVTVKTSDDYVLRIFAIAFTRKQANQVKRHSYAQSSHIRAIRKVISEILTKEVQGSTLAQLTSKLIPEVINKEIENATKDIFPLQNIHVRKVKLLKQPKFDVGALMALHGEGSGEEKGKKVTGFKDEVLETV
# Small ribosomal subunit protein eS6A, sequence (P0CX37 whole entry): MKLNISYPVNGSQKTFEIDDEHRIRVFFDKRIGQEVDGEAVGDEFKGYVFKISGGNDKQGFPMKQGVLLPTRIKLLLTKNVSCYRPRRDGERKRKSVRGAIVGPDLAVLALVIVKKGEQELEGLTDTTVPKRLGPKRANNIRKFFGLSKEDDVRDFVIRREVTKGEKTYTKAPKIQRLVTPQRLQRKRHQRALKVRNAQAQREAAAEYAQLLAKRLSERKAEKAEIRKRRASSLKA
# Small ribosomal subunit protein eS4A, sequence (P0CX35 whole entry): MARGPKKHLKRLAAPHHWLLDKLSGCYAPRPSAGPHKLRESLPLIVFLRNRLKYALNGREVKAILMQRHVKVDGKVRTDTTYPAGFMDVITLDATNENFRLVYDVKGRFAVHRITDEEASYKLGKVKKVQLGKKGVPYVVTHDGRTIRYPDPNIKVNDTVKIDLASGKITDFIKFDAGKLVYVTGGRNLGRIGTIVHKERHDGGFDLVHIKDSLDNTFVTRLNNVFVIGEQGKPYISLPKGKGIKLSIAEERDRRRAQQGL
# Small ribosomal subunit protein uS8A, P0C0W1, sequence (P0C0W1 whole entry): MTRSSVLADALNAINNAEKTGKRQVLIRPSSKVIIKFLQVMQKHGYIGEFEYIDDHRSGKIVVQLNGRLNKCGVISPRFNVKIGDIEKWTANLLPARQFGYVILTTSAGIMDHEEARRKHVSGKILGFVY
substance,measurement,setting,value
"Small ribosomal subunit protein uS11A, P06367",listed as a hit,[1],yes
"Small ribosomal subunit protein eS24A, P0CX31",listed as a hit,[2],yes
"Small ribosomal subunit protein eS4A, P0CX35",listed as a hit,[3],yes
"Small ribosomal subunit protein uS8A, P0C0W1",listed as a hit,[4],yes

# From paper PMC4151992
